Common to all, as to assay: DAPPL (digital affinity profiling via proximity ligation, sequencing); 10 mM Tris-HCl pH 7.5, 50 mM NaCl, 1 mM DTT, 4% glycerol, room temperature, 30 min; GST-TFs on glutathione beads, 16-mer random dsDNA library, 0.1% formaldehyde crosslink after washing; high values mean tight binding
The target in one test is T1, FEV (Homo sapiens, UniProt Q99581 1-238).
T1 sequence: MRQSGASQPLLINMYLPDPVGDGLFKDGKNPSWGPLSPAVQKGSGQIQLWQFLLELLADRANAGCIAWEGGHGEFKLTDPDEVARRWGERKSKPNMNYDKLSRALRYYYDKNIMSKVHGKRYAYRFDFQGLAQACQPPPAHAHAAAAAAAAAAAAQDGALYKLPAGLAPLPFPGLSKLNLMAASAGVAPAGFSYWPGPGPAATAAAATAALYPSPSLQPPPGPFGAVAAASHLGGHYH
To be noted: protein: recombinant; tags: N-terminal GST; dsDNA, one strand shown. Put shortly: (§1)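 Pools were built from human transcription factors expressed in yeast as GST fusions, captured on glutathione beads and DNA-barcoded, along with a tag-only sample. Incubation with 200 nmole of a 16-mer random double-stranded DNA library lasted 30 min at room temperature in Tris/NaCl/DTT/glycerol buffer, and was followed by washing, 0.1% formaldehyde crosslinking, proximity ligation, PCR amplification and Illumina NextSeq500 sequencing. Binding signal is the quotient of each hexamer's read frequency for a factor and its frequency for the tag-only sample.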

In a further test the target is ETV5 (Homo sapiens, UniProt P41161 1-510). Particulars: protein: recombinant; tags: N-terminal GST; dsDNA, one strand shown. Summed up: as §1
The next test concerns the target HSF1 (Homo sapiens, UniProt Q00613 1-529). Particulars: protein: recombinant; tags: N-terminal GST; chain copies: 3; dsDNA, one strand shown. Summed up: as §1
A further test deals with T2, SPIC (Homo sapiens, UniProt Q8N5J4 1-248).
T2 sequence: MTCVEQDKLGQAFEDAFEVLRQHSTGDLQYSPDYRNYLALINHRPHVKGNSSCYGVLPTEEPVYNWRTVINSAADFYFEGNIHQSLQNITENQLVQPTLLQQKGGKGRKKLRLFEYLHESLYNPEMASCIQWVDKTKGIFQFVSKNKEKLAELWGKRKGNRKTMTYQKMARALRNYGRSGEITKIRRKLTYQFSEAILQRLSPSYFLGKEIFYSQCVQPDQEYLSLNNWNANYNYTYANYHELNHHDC
Particulars: protein: recombinant; tags: N-terminal GST; dsDNA, one strand shown. Summed up:
as §1

For the next test, the target named is ELF4 (Homo sapiens, UniProt Q99607 1-663). Particulars: protein: recombinant; tags: N-terminal GST; dsDNA, one strand shown. Put shortly:
as §1

For a further test, the target named is T3, ELK4 (Homo sapiens, UniProt P28324-2 1-405).
T3 sequence: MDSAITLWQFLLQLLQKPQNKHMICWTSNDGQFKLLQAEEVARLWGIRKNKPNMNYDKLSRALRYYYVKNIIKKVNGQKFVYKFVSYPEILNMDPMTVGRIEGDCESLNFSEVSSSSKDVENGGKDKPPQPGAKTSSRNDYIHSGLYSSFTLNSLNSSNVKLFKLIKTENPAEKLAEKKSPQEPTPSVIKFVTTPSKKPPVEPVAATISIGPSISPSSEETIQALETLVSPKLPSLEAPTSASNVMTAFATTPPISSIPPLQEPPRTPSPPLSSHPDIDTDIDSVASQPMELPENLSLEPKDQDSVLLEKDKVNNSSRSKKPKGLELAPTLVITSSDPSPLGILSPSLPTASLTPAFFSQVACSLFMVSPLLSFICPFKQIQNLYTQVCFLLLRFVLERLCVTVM
Particulars: protein: recombinant; tags: N-terminal GST; dsDNA, one strand shown. Summed up: as §1

Another test deals with T4, ETV2 (Homo sapiens, UniProt O00321 1-342).
T4 sequence: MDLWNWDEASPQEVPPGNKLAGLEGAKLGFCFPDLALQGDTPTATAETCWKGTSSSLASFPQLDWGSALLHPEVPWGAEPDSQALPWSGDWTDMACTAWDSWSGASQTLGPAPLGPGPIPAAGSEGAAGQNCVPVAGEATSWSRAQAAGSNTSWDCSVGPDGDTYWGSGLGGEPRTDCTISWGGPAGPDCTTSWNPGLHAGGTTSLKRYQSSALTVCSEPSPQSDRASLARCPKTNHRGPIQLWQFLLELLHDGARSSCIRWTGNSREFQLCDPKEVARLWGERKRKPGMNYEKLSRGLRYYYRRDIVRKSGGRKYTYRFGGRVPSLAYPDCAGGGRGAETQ
Particulars: protein: recombinant; tags: N-terminal GST; dsDNA, one strand shown. Summed up:
as §1

Another test deals with T5, ELF3 (Homo sapiens, UniProt P78545 1-371).
T5 sequence: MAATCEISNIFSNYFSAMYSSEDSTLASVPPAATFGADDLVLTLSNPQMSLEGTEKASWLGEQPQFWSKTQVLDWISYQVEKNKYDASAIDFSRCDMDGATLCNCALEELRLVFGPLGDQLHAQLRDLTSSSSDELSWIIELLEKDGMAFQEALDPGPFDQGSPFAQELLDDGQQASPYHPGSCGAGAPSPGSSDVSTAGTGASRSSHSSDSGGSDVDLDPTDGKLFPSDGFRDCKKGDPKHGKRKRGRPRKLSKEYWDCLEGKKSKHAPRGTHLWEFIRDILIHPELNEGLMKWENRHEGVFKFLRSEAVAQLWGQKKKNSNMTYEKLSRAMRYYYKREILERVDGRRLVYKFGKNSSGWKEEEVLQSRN
To be noted: protein: recombinant; tags: N-terminal GST; dsDNA, one strand shown. Put shortly:
as §1

A further test deals with CRX (Homo sapiens, UniProt O43186 1-299). To be noted: protein: recombinant; tags: N-terminal GST; dsDNA, one strand shown. Summed up:
as §1

The target in a further test is ETV1 (Homo sapiens, UniProt P50549 1-477). To be noted: protein: recombinant; tags: N-terminal GST; dsDNA, one strand shown. Put shortly:
as §1

The target of another test is T6, ERF (Homo sapiens, UniProt P50548 1-548).
T6 sequence: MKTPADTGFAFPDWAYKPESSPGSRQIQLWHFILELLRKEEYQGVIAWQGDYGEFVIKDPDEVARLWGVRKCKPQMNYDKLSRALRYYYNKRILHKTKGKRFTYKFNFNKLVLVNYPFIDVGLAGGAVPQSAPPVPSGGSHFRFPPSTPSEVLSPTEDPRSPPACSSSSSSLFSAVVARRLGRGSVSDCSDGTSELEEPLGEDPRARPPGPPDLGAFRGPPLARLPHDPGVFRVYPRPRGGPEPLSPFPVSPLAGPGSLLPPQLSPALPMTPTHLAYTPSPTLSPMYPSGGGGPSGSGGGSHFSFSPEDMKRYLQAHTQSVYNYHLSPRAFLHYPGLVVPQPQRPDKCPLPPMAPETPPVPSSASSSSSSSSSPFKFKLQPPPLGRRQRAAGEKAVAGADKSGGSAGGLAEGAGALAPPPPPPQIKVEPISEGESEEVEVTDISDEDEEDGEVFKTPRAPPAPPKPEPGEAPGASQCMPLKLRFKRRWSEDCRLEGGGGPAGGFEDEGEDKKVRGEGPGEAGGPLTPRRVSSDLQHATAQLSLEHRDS
Particulars: protein: recombinant; tags: N-terminal GST; dsDNA, one strand shown. Summed up: as §1

A further test deals with T7, ETV3L (Homo sapiens, UniProt Q6ZN32 1-361).
T7 sequence: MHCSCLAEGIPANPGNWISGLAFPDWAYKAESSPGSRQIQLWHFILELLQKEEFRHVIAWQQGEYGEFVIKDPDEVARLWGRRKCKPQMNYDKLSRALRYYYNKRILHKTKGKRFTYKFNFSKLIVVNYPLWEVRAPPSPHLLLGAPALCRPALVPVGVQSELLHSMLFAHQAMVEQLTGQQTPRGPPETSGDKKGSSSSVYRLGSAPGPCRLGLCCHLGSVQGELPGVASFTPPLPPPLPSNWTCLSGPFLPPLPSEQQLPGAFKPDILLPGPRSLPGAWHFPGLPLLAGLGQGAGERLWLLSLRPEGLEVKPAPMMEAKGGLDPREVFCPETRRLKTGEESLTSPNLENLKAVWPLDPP
Particulars: protein: recombinant; tags: N-terminal GST; dsDNA, one strand shown. Summed up:
as §1

The target of another test is T8, ETS2 (Homo sapiens, UniProt P15036 1-469).
T8 sequence: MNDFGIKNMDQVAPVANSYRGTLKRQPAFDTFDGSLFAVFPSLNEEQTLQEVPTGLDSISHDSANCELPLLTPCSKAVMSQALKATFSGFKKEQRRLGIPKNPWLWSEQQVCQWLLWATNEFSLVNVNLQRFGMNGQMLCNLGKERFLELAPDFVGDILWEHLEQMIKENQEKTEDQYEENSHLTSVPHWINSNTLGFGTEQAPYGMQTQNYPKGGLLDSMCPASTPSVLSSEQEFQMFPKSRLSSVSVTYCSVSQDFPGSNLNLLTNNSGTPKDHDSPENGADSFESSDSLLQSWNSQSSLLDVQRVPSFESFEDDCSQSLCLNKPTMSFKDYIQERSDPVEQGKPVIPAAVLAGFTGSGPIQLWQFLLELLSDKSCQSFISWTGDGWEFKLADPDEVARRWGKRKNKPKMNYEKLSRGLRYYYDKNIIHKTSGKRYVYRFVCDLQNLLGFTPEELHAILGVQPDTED
To be noted: protein: recombinant; tags: N-terminal GST; dsDNA, one strand shown. Put shortly:
as §1

A further test deals with T9, SPDEF (Homo sapiens, UniProt O95238 1-335).
T9 sequence: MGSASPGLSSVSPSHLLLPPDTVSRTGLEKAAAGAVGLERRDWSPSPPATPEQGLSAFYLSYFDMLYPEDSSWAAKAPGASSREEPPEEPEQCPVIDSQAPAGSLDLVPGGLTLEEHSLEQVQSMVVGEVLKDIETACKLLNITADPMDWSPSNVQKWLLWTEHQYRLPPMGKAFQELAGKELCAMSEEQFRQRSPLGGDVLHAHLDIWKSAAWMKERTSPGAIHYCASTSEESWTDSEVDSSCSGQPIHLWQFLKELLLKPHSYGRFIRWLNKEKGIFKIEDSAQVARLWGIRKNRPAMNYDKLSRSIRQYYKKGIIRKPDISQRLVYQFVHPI
To be noted: protein: recombinant; tags: N-terminal GST; dsDNA, one strand shown. Put shortly: as §1

In the next test the target is T10, ETV7 (Homo sapiens, UniProt Q9Y603 1-341).
T10 sequence: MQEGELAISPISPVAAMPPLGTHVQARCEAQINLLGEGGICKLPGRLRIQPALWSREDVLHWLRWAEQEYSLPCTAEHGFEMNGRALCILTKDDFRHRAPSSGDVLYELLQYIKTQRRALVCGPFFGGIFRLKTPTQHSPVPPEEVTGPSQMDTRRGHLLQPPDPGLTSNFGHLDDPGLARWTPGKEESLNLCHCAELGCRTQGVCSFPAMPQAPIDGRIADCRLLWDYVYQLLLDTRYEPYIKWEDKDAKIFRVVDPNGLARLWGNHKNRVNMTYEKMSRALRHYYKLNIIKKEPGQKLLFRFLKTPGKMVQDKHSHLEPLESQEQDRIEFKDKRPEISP
Particulars: protein: recombinant; tags: N-terminal GST; dsDNA, one strand shown. Summed up:
as §1

The target in the next test is T11, ELF5 (Homo sapiens, UniProt Q9UKW6-2 1-255).
T11 sequence: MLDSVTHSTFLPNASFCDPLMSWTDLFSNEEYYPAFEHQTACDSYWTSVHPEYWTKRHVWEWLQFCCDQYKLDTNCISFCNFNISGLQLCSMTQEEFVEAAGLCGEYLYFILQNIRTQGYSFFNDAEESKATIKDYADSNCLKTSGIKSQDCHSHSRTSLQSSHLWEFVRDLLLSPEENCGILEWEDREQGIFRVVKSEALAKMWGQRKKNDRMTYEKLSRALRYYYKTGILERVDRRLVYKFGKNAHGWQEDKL
Particulars: protein: recombinant; tags: N-terminal GST; dsDNA, one strand shown. Summed up: as §1

For another test, the target named is T12, ETV3 (Homo sapiens, UniProt P41162-2 1-143).
T12 sequence: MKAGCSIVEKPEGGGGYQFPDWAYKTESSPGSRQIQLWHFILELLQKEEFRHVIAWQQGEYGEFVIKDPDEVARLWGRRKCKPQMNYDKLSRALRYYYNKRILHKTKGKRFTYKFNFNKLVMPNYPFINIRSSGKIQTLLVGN
To be noted: protein: recombinant; tags: N-terminal GST; dsDNA, one strand shown. Summed up: as §1

A further test addresses ETV6 (Homo sapiens, UniProt P41212 1-452). To be noted: protein: recombinant; tags: N-terminal GST; dsDNA, one strand shown. Put shortly: as §1

Chain of ELF4 (Q99607 whole entry): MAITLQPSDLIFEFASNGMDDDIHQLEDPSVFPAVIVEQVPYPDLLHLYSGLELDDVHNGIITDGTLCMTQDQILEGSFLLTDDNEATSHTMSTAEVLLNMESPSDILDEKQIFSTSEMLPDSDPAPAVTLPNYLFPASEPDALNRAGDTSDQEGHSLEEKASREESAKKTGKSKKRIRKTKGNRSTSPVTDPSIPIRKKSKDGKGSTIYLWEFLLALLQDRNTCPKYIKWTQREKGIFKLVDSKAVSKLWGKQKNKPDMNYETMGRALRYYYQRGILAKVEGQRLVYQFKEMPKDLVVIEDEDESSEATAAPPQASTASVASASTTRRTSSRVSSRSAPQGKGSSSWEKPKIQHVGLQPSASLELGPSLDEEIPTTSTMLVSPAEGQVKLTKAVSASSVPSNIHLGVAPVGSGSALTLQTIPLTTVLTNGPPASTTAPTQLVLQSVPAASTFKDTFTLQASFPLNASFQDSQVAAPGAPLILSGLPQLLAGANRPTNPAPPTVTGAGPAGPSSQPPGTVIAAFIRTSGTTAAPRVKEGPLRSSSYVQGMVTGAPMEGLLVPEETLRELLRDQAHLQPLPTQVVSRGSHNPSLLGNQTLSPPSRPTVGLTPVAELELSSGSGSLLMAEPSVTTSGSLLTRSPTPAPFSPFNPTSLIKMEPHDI
Chain of ETV5 (P41161 whole entry): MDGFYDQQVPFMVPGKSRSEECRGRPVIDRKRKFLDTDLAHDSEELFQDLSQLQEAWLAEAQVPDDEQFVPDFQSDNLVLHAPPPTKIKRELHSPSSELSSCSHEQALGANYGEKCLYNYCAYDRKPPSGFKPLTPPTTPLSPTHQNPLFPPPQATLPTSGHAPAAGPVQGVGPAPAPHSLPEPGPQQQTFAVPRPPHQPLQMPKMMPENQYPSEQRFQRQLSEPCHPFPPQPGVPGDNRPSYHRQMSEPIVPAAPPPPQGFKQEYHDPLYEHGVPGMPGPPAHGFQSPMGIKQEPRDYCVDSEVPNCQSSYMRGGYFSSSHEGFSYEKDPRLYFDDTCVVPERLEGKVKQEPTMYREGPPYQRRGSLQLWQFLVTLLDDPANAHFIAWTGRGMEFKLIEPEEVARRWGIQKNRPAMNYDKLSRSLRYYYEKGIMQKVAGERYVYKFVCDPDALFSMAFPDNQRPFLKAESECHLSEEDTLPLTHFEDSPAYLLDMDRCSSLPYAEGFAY
Chain of HSF1 (Q00613 whole entry): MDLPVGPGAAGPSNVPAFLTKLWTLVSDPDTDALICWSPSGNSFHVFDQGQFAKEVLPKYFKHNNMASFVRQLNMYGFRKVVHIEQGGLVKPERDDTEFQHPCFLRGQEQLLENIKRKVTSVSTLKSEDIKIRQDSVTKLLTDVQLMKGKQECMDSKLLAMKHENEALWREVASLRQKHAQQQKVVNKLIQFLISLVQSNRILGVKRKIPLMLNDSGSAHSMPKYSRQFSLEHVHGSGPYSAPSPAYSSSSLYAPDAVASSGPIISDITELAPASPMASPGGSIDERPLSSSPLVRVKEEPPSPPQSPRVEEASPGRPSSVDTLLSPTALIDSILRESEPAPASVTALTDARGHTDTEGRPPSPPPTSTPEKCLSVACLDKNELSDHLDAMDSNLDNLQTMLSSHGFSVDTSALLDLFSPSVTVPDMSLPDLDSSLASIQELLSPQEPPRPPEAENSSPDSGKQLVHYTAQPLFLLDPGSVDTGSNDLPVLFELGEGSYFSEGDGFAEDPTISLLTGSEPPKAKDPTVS
Chain of ETV1 (P50549 whole entry): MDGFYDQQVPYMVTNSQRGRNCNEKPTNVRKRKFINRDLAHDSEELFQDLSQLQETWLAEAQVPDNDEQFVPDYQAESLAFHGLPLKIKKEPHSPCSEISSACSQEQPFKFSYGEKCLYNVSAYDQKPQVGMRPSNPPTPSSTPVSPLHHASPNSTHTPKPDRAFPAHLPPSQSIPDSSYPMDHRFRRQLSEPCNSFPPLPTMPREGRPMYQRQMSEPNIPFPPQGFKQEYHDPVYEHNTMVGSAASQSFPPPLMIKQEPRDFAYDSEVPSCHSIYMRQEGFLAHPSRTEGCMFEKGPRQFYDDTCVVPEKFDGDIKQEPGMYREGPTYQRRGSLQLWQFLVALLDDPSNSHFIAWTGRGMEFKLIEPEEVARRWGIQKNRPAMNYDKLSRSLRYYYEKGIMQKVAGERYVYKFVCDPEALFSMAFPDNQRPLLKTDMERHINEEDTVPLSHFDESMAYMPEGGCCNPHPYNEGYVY
Chain of ETV6 (P41212 whole entry): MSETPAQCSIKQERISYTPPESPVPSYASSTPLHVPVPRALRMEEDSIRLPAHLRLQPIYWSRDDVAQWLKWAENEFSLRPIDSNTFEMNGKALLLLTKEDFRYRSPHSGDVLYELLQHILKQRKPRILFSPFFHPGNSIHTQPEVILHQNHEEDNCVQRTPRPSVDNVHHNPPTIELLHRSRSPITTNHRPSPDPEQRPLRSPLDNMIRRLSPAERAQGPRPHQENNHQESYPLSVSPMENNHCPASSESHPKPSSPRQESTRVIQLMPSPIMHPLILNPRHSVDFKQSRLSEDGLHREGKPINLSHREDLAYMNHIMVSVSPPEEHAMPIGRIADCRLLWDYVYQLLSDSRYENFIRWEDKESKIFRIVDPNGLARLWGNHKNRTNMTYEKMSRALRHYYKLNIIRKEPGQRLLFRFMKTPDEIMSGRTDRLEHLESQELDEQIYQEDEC
Chain of CRX (O43186 whole entry): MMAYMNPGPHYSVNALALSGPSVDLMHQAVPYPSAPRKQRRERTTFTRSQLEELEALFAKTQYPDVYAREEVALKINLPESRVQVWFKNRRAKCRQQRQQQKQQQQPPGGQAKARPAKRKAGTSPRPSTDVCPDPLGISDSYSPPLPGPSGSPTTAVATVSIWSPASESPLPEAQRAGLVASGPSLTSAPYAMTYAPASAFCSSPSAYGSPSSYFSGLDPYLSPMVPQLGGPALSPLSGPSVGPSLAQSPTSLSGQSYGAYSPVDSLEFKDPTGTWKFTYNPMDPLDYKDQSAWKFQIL

For GCTACT, the binding signal with FEV was 1.43 fold enrichment (6-mer frequency, TF over GST control); with ETV5 it was 1.39 fold enrichment (6-mer frequency, TF over GST control); with HSF1 it was 1.07 fold enrichment (6-mer frequency, TF over GST control); with SPIC, 1.3 fold enrichment (6-mer frequency, TF over GST control); with ELF4, 1.28 fold enrichment (6-mer frequency, TF over GST control); in the test with ELK4, 1.38 fold enrichment (6-mer frequency, TF over GST control). Further, the binding signal with ETV2 is 1.17 fold enrichment (6-mer frequency, TF over GST control); in the test with ELF3, 1.47 fold enrichment (6-mer frequency, TF over GST control); with CRX, 1.09 fold enrichment (6-mer frequency, TF over GST control); with ETV1 it was 1.32 fold enrichment (6-mer frequency, TF over GST control); in the test with ERF, 1.52 fold enrichment (6-mer frequency, TF over GST control); in the test with ETV3L, 1.2 fold enrichment (6-mer frequency, TF over GST control). In addition, the binding signal with ETS2 is 1.39 fold enrichment (6-mer frequency, TF over GST control); with SPDEF, 1.27 fold enrichment (6-mer frequency, TF over GST control); with ETV7 it was 1.33 fold enrichment (6-mer frequency, TF over GST control); with ELF5 it was 1.2 fold enrichment (6-mer frequency, TF over GST control); with ETV3, 1.19 fold enrichment (6-mer frequency, TF over GST control); in the test with ETV6 it was 1.38 fold enrichment (6-mer frequency, TF over GST control).

For the origin of these results see article PMC7862700, “An all-to-all approach to the identification of sequence-specific readers for epigenetic DNA modifications on cytosine”.
